Laboratory results taken from the OligoGym collection.

What follows are sequences tested against APOA4 (assay: pooled miR-30 sensor sort-seq; sequence = guide strand). Conditions: shRNA.
Also: reference of the scale not given here.

Row | Sequence | sensor-assay potency score (higher = more potent)
1 | TTCTTCTGCAGGTCACCTGCGT | -0.176
2 | TTTCTGGAGATGTTCCACGGCC | -0.87
3 | TTCTCCTTGAAGGTGCTGAAGA | -1.33
4 | TTGAAGGTGCTGAAGAAGGAGT | -1.02
5 | TCCACGTTCTGGTCGATCTTGG | -1.41
6 | TCTTCTGCAGGTCACCTGCGTA | -1.37

What follows are sequences tested against APOBEC1 in the same assay as above. Conditions: shRNA.

Row | Sequence | sensor-assay potency score (higher = more potent)
7 | TAGAATTATGCAGTGCAGCTCC | 0.275
8 | TAACAAGGTCCCTGAGACCTTG | -0.747
9 | TAGTTGACAAAATTCCTCCAGC | 0.113
10 | TCCACTGTTAACAAGGTCCCTG | -0.838
11 | TGAAAATCTCTTTCTGACGTAA | -0.0382
12 | TAAAATTAACTTCCACGTGATT | -0.973
13 | TTAAACAGGGTGGAAGACTTAG | -0.633
14 | TACAACATCATCCACAGAGGTG | -0.853
15 | TTTAGTGGGTCATCATTGCTTG | -0.449
16 | TTTTTATAAAATTAACTTCCAC | -0.469
17 | TAGAAGACGTCAAACTCCCAGG | -0.81
18 | AATTATGCAGTGCAGCTCCAGT | -0.901
19 | TAGAGTCACACCAGGGTGCCGA | -0.942
20 | TTAACTTCCACGTGATTGGTGG | 0.311
21 | TTGATTTCGTAGAGCAGACAGG | -1.09
22 | ATAATCTGAATAGTTACTCCAC | 0.108
23 | TATAAAATTAACTTCCACGTGA | 0.0953
24 | TTTTATAAAATTAACTTCCACG | -0.657
25 | TTTTTGCCTGAGCTTCGCCAGA | -1.38
26 | TTTCGTAGAGCAGACAGGCCTC | -0.178
27 | TTTTGTTGATCCATGTGCCAAA | -1.26
28 | TTGAAATCTTTAAACAGGGTGG | 0.0773
29 | TAATCTGAATAGTTACTCCACT | -0.77
30 | TTGCCGATTTTGTTGATCCATG | -1.51

These sequences were tested against APOBEC3A in the same assay as above. Conditions: shRNA.

Row | Sequence | sensor-assay potency score (higher = more potent)
31 | TGTGGATCCATCAAGTGTCTGG | -0.129
32 | TGCTGGTCCATCTTGACCGAGG | -1.28
33 | TTCGTAGCACAGGTAGGTCTTA | -0.473
34 | TTAGTCTAGATATGAAGCCAAA | -1.73
35 | TTAAAAATCTACTTGATCGGGA | 0.68
36 | TGGTCCATCTTGACCGAGGTGC | -0.749
37 | TAAAAATCTACTTGATCGGGAG | 0.575
38 | TACATTGAAAATTATTCTGAGA | -1.07
39 | TATTCTGAGAATATTGAGCATA | -1.17
40 | AATCTTACTATTGTGTACTTGG | 0.0307
